The text below walks through data of PubChem BioAssay (NCI).

Compounds without any hit were thinned out: in the full panel of roughly 83,000, 20% have a hit.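 Each cell line was grown in a 96-well plate and treated with one concentration of compound for 48 hours. Values below 10 were considered active.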 Unmarked numbers belong to inactive results. Active and inactive are the calls of the source.

This experiment deals with HL-60(TB) leukemia. As to the kind of experiment: NCI-60 one-dose screen, 48 h (100 = growth as untreated, 0 = no growth, -100 = all killed). To be noted: 10 µM unless noted.
Turning to `Cc1ncc(C(=O)Nc2ccc(CN3CCN(C)CC3)c(C(F)(F)F)c2)cc1C#Cc1cnc(N)c2ncccc12`, the growth was 6.76% (active). On to `O=C1/C(=C/c2c[nH]c(=O)[nH]c2=O)SC(=S)N1Cc1ccccc1`, for which the growth is 99.3%.

As for `CC(=O)CC/C=C(\C)[C@H](O)[C@H](C)C(=O)O[C@H]1C[C@H](C)C=C2C=C[C@@]3(C)O[C@@H](O)CC(=O)[C@]3(C)[C@H]21`, the growth was -21.3% (active).

Take `COc1ccc(/C=C/C(c2cc(OC)c(OC)c(OC)c2)n2cncn2)cc1` (stereo unspecified): the growth is -17.9% (active). On to `Fc1ccc(/C=N/n2c(-c3cc(Cl)cc(Cl)c3Cl)nn(CNc3ccc(Cl)nn3)c2=S)cc1`, for which the growth is 90.1%.

As to `COc1ccc(/C=C2\SC(=Nc3ccccc3)NC2=O)cc1`, the growth was -70.8% (active). As for `CC1=C2[C@@H](CC1)[C@]1(C)O[C@@](C3CCCCC3)(C[C@H]1OC(=O)CO)[C@H]2OC(=O)/C=C/c1ccccc1`, the figure is 82.5%; as for `CNC(=O)NCC1OC(n2cnc3c(NC(=O)Nc4ccccc4)ncnc32)C2OC(=O)CC12` (stereo unspecified), 82.7%. With `Nc1ccn(C2OC(F)(CO)C(O)C2F)c(=O)n1` (stereo unspecified), the growth was 12.2%. `O=C(Cn1cc(CN2C(=O)c3ccccc3S2(=O)=O)nn1)Nc1ccc([N+](=O)[O-])cc1Cl`: the growth is 94.6%. The value for `CCCCS(=O)(=O)c1cc(Nc2ccc(O)c3c2C(=O)c2ccccc2C3=O)ccc1C` was 75%; that for `O=C1c2nsnc2C(=O)c2c(F)c(F)c(F)c(F)c21` was -41.9% (active). As for `CCN(CC)c1ccc(C2=NN(C(C)=O)C(c3cc(OC)c(OC)c(OC)c3)C2)cc1` (stereo unspecified), the figure is -42% (active); as for `O=C(N/N=C/c1ccc([N+](=O)[O-])cc1)c1ccc(Br)o1`, 123%.

With `OCCn1cccn1`, the growth is 99.2%. As for `Nc1nc(N)c2c(n1)NC(c1ccc(Cl)cc1)C1CCc3ccccc3C1=N2` (stereo unspecified), the figure is 13.5%; as for `Cc1ccc(-c2nnc(SCc3nc(N)nc(Nc4ccccc4F)n3)n2-c2ccccc2)cc1`, -21.3% (active).

Consider `CCc1ccc2nc(NC(=O)Cc3csc(NC(=O)c4ccco4)n3)sc2c1`, for which the growth is 74.2%. As for `O=C(O)c1ccc2nc(-c3ccc(OCCCCCOc4ccc(-c5nc6ccc(C(=O)O)cc6[nH]5)cc4)cc3)[nH]c2c1`, the figure is 108%.

Turning to `C#CCOc1ccc2ncnc(Nc3ccc(NC(=O)C=C)cc3)c2c1`, the growth was -52.5% (active).

Turning to `COc1cnc2c(c1)C(=O)c1c-2n(CCCNCCN2CCOCC2)c(=O)c2cc([N+](=O)[O-])ccc12`, the growth is -15.7% (active).

With `Oc1ccccc1/C=N/Nc1ccc2ccccc2n1`, the growth was -8.13% (active). Take `C=C1CC[C@@H]2[C@](C)(COC(C)=O)[C@H](OC(C)=O)CC[C@@]2(C)[C@@H]1C/C=C1/C(=O)OC[C@H]1OC(C)=O`: the growth is 79.1%. The value for `COc1ccc(/C(C)=C(\c2ccc(Cl)cc2)c2ccc(OCCN3CCCCCC3)cc2)cc1` was 25.8%.

`Cc1cc2nc(CC(=O)c3cccc([N+](=O)[O-])c3)c(=O)[nH]c2cc1C`: the growth was 93.5%.

`N#CC(=S)Nc1ccc(Cl)c(Cl)c1`: the growth was 8.99% (active).
